Assay in all cases: Primary Screen for Target Class Profiling of Small Molecule Inhibitors of Methyltransferases
Test [1] concerns the target Catechol O-methyltransferase (Homo sapiens) (UniProt P21964). As to conditions: purified enzyme, MTase-Glo SAH luminescence; at 40 µM; stronger effect = lower value. The source says:
(§1) PI: Matthew D. Hall Ph.D. and Quinlin M. Hanson Ph.D.
(§2) National Center for Advancing Translational Sciences (NCATS)
(§3) National Institute of Health (NIH), Rockville, MD
(§4) Target class profiling (TCP) is a chemical biology approach amenable to investigating understudied biological targets. TCP is achieved by developing a generalizable assay platform and applying it to screen a curated set of compound libraries against representative members of a target class. Small molecule methyltransferases (SMMTase) are a subclass of methyltransferase that act on metabolites to modulate signaling pathways, metabolize xenobiotics, or balance the available methyl pool. We screened four curated libraries totaling 27,574 unique compounds against the SMMTases nicotinamide N-methyltransferase (NNMT), phenylethanolamine N-methyltransferase (PNMT), histamine N-methyltransferase (HNMT), glycine N-methyltransferase (GNMT), catechol O-methyltransferase (COMT), and guanidinoacetate N-methyltransferase (GAMT). The data generated by this TCP can be leveraged for informed tool molecule development. For example, in the associated publication we identified a chemotype of HNMT-selective inhibitors. Additionally, we identified a putative SMMTase-selective inhibitor with potential as a tool molecule for studying broader methyltransferase biology.
(§5) High-through put screening assays were developed at the National Center for Advancing Translational Science (NCATS) for the enzymes NNMT, PNMT, HNMT, GNMT, COMT, and GAMT. Enzymatic activity was measured as a function of SAM cofactor conversion using the MTase Glo kit (Promega) for all enzymes. All assays were performed in 1536-well format with substrates and SAM concentrations at KM values. Enzyme concentration and assay timing were optimized for 10-20% SAM conversion. Initial screening of 27,574 compounds was done as single-point assays using the highest compound concentration (40 uM). […] These compounds were replated in 11-point dose response and assayed against NNMT, PNMT, HNMT, GNMT, COMT, GAMT, and a counter-assay. The IC50 and efficacy (maximal response) values were determined for each dose-response curve. These values are also accounted for in the area under the curve (AUC) values.
(§6) PROTOCOL TABLE (as described by Inglese J, Shamu CE and Guy RK. 2007)
(§7) SEQUENCE No. (e.g., 1, 2, 3, etc.); […] (e.g., Cells, Incubation, Reagent, etc.); VALUE; DESCRIPTION.
(§8) 1; Reagent; 2 uL; SMMTase Enzyme (2x) in reaction buffer, columns 1- 48.
(§9) 2; Reagent; 1 uL; SAM (4x) in reaction buffer, columns 1-48.
(§10) 3; Controls; 23 nL; DMSO in column 4; sinefungin in DMSO (0 uM - 40 uM) in 7-point 1:2 dilution series (n = 2) in column 2.
(§11) 4; Compounds; 23 nL; Columns 5-48.
(§12) 5; Reagent; 1 uL; Substrate (4x) in reaction buffer, columns 2-48.
(§13) 6; Time; 20-30 min; Incubation.
(§14) 7; Reagent; 1 uL; MTase-Glo reagent (5X), columns 1-48.
(§15) 8; Time; 30 min; Incubation.
(§16) 9; Reagent; 5 uL; MTase-Glo Detection reagent, columns 1-48.
(§17) 10; Time; 30 min; Incubation, luminescence evolution.
(§18) 11; Detection; Luminescence; ViewLux uHTS Microplate Imager (PerkinElmer).
(§19) NOTES (numbers refer to Sequence numbers above)
(§20) 1, 2, 5. White Medium Binding Greiner 1536-well plates (Cat #789175-F, Greiner Bio-One, Monroe, NC); Reaction buffer: 50 mM Tris, pH 8.0, 3 mM MgCl2, 1 mM EDTA, 50 mM NaCl, 1 mM DTT, and 0.1 mg/mL BSA. Evaporation was prevented by covering assay plates with metal lids containing holes to allow gas diffusion.
(§21) 1. Six SMMTase were profiled: HNMT, GNMT, PNMT, COMT, NNMT, GAMT
(§22) 5. The corresponding substrate was used for each enzyme: HNMT - 5.3 uM Histamine; GNMT - >500 uM Glycine; PNMT - 16.2 uM Norephinephrine; COMT - 13.7 uM Norephinephrine; NNMT - 3.8 uM Nicotinamide; GAMT - 2.5 uM Guanidinoacetate.6, 8, 10. Room temperature
(§23) 6. Final reaction conditions: 10 nM COMT, 5 uM SAM, 15 uM norepinephrine, 50 mM Tris, pH 8.0, 3 mM MgCl2, 1 mM EDTA, 50 mM NaCl, 1 mM DTT, and 0.1 mg/mL BSA; refer to tables 2 and S1 for specific timing.
8. […]

In test [2] the target is Glycine N-methyltransferase (Homo sapiens) (UniProt Q14749). As to conditions: purified enzyme, MTase-Glo SAH luminescence; measured here: GNMT inhibition; at 40 µM; stronger effect = lower value.
Sequence of Glycine N-methyltransferase (Homo sapiens) (Q14749 whole entry, looked up): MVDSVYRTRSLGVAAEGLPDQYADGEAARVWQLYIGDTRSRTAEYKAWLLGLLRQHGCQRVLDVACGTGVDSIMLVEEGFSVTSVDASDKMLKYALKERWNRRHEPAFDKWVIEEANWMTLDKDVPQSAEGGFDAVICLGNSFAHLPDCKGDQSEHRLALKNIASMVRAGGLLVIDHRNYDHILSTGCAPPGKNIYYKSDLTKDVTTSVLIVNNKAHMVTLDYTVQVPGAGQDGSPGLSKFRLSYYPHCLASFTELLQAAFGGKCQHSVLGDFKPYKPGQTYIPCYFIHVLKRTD
From the text: as §1, §2, §3, §4, §5, §6, §7, §8, §9, §10, §11, §12, §13, §14, §15, §16, §17, §18, §19, §20, §21, §22, §23
8. […]

Test [3] deals with Guanidinoacetate N-methyltransferase (Homo sapiens) (UniProt Q14353). As to conditions: purified enzyme, MTase-Glo SAH luminescence; measured here: GAMT inhibition; at 40 µM; stronger effect = lower value.
From the text: as §1, §2, §3, §4, §5, §6, §7, §8, §9, §10, §11, §12, §13, §14, §15, §16, §17, §18, §19, §20, §21, §22, §23
8. […]

The target of test [4] is Histamine N-methyltransferase (Homo sapiens) (UniProt P50135). As to conditions: purified enzyme, MTase-Glo SAH luminescence; measured here: HNMT inhibition; at 40 µM; stronger effect = lower value.
Sequence of Histamine N-methyltransferase (Homo sapiens) (P50135 whole entry, looked up): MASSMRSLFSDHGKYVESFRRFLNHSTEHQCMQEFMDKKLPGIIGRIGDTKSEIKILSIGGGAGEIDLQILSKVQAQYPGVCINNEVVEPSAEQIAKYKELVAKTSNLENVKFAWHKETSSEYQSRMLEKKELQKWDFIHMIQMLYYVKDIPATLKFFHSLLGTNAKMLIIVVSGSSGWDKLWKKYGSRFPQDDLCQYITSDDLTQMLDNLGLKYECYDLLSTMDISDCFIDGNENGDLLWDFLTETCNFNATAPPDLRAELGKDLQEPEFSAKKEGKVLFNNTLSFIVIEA
From the text: as §1, §2, §3, §4, §5, §6, §7, §8, §9, §10, §11, §12, §13, §14, §15, §16, §17, §18, §19, §20, §21, §22, §23
8. […]

For test [5], the target named is Nicotinamide N-methyltransferase (Homo sapiens) (UniProt P40261). The conditions noted are these: purified enzyme, MTase-Glo SAH luminescence; measured here: NNMT inhibition; at 40 µM; stronger effect = lower value.
Sequence of Nicotinamide N-methyltransferase (Homo sapiens) (P40261 whole entry, looked up): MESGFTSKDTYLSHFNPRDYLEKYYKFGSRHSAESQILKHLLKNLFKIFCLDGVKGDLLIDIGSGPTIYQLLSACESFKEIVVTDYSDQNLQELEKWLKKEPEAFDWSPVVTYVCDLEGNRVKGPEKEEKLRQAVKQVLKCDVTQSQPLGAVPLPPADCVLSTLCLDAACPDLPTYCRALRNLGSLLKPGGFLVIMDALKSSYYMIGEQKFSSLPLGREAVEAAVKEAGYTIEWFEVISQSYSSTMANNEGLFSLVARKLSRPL
From the text: as §1, §2, §3, §4, §5, §6, §7, §8, §9, §10, §11, §12, §13, §14, §15, §16, §17, §18, §19, §20, §21, §22, §23
8. […]

For test [6], the target named is Phenylethanolamine N-methyltransferase (Homo sapiens) (UniProt P11086). As to conditions: purified enzyme, MTase-Glo SAH luminescence; measured here: PNMT inhibition; at 40 µM; stronger effect = lower value.
Sequence of Phenylethanolamine N-methyltransferase (Homo sapiens) (P11086 whole entry, looked up): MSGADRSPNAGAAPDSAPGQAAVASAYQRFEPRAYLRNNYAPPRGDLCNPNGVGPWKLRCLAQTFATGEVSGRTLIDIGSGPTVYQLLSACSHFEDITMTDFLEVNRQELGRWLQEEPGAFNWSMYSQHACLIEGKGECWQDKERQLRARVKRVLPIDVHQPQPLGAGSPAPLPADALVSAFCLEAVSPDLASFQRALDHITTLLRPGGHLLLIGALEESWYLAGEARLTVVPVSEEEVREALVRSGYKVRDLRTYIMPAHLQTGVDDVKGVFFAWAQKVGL
From the text: as §1, §2, §3, §4, §5, §6, §7, §8, §9, §10, §11, §12, §13, §14, §15, §16, §17, §18, §19, §20, §21, §22, §23
8. […]

In all, about 25,000 compounds went through this assay and about 970 (3.9%) were called active. Roughly 8% stayed inconclusive and do not appear here. The rule behind the calls is not given here. The full list was thinned out, with actives kept by preference.
% is set by controls: 0 for no effect and ±100 for the full control effect.

Sequence of Catechol O-methyltransferase (Homo sapiens) (P21964 whole entry, looked up): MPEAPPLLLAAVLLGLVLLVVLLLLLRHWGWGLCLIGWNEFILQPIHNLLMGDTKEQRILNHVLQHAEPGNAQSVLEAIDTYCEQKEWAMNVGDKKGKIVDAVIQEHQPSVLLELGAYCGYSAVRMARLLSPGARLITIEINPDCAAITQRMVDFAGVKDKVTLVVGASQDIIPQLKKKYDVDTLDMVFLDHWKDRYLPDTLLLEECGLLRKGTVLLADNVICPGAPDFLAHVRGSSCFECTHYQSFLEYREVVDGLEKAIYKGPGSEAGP

Turning to `C[C@H]1O[C@@H](O[C@H]2CC[C@]3(CO)C4CC[C@]5(C)[C@@H](C6=CC(=O)OC6)CC[C@]5(O)[C@@H]4CC[C@H]3C2)[C@H](O)[C@H](O)[C@@H]1O[C@@H]1O[C@H](CO)[C@@H](O)[C@H](O)[C@H]1O` (stereo not given in full), the activity change, negative = inhibition was -91.7% (active) in test [1]; -5.56% in test [2]; -4.58% in test [3]; -5.35% in test [4]; -16% in test [5]; 0.37% in test [6].
As for `COc1cccc(CC(=O)N2CCCCCC2CN2CCCC2)c1` (stereo not given), the activity change, negative = inhibition was 3.61% (inactive) in test [1]; -1.59% in test [2]; -5.27% in test [3]; -5.48% in test [4]; -4.35% in test [5]; 0.866% in test [6].
`COc1cccc([C@H]2CN(c3cc(C)nc(N)n3)[C@@H]3C4CCN(CC4)[C@H]23)c1`: the activity change, negative = inhibition in test [1] is -2.54% (inactive); in test [2], -5.12%; in test [3], -8.6%; in test [4], -24.3%; in test [5] it was -8.14%; in test [6] it was -9.36%.
For `C#C[C@]1(O)CC[C@H]2[C@@H]3CC[C@H]4Cc5nc6nc7ccccc7n6cc5C[C@]4(C)[C@H]3CC[C@@]21C`, the activity change, negative = inhibition in test [1] is -23.3% (active); in test [2], -13.8%; in test [3] it was -29.6%; in test [4], -17.3%; in test [5] it was -52.4%; in test [6], -33.3%.
As for `COC(=O)c1ccccc1NC(=O)N1Cc2ccccc2-n2cccc2C1c1ccccc1Cl` (stereo not given), the activity change, negative = inhibition in test [1] was 3.56% (inactive); in test [2] it was 11.4%; in test [3] it was 3.31%; in test [4], 5.36%; in test [5], 0.178%; in test [6], 5.41%.
In the case of `CCc1ccc(C2c3cccn3-c3ccccc3CN2C(=O)Nc2cc(C)cc(C)c2)cc1` (stereo not given), the activity change, negative = inhibition in test [1] is 5.19% (inactive); in test [2], 9.8%; in test [3], 0.9%; in test [4] it was 2.8%; in test [5], 4.04%; in test [6], 7.84%.
As for `COC1CC(O[C@H]2CC[C@@]3(C)C(CCC4C3CC[C@]3(C)[C@@H](C5=CC(=O)OC5)CC[C@]43O)C2)OC(C)C1O` (stereo not given in full), the activity change, negative = inhibition is -9.86% (inactive) in test [1]; -6.87% in test [2]; -29.4% in test [3]; 1.18% in test [4]; -27.7% in test [5]; -12.7% in test [6].
Take `COCC1CN(Cc2ccsc2)CC12CCNCC2` (stereo not given): the activity change, negative = inhibition is -8.14% (inactive) in test [1]; -4.38% in test [2]; -6.87% in test [3]; -9.72% in test [4]; -11.7% in test [5]; -11.5% in test [6].
For the compound `NCC(O)c1ccc(O)cc1` (stereo not given), the activity change, negative = inhibition in test [1] was 3.68% (active); in test [2], -1.52%; in test [3], 3.17%; in test [4], -74.4%; in test [5], -9.18%; in test [6], 11.4%.
With `CCc1ccccc1NC(=O)N1Cc2ccccc2-n2cccc2C1c1ccccc1Cl` (stereo not given), the activity change, negative = inhibition is -0.522% (inactive) in test [1]; 4.4% in test [2]; 3.52% in test [3]; -2.61% in test [4]; 1.65% in test [5]; 1.03% in test [6].
For the compound `CN(C)c1ccc(C2c3cccn3-c3ccccc3CN2C(=O)Nc2ccccc2)cc1` (stereo not given), the activity change, negative = inhibition in test [1] was -1.13% (inactive); in test [2], 1.96%; in test [3], -0.001%; in test [4], -8%; in test [5], -4.78%; in test [6], -1.52%.
As for `CN(C)c1ccc(C2c3cccn3-c3ccccc3CN2C(=O)NCc2ccccc2)cc1` (stereo not given), the activity change, negative = inhibition in test [1] is 0.57% (inactive); in test [2] it was 0.802%; in test [3], 6.24%; in test [4], -5.35%; in test [5], -6.61%; in test [6], -0.417%.
Take `CO[C@H]1C[C@H](O[C@H]2CC[C@]3(CO)[C@H]4CC[C@]5(C)[C@@H](C6=CC(=O)OC6)CC[C@]5(O)[C@@H]4CC[C@]3(O)C2)O[C@H](C)[C@H]1O`: the activity change, negative = inhibition was -8.57% (inactive) in test [1]; -6.2% in test [2]; -5.89% in test [3]; -0.519% in test [4]; -17.6% in test [5]; -14.3% in test [6].
As to `CCC1c2cccn2-c2ccccc2CN1C(=O)Nc1cccc(C)c1C` (stereo not given), the activity change, negative = inhibition in test [1] was 2.68% (inactive); in test [2] it was -0.789%; in test [3], 3.87%; in test [4], -2.49%; in test [5], -4.56%; in test [6], 2.16%.
Regarding `CC(=O)Nc1ccc(-c2ccc3n(c2=O)C[C@H]2C[C@@H]3CN(C3CCN(C)CC3)C2)cc1`, the activity change, negative = inhibition in test [1] is -5.08% (inactive); in test [2], -3.31%; in test [3] it was -2.09%; in test [4], -19.5%; in test [5], -9.65%; in test [6], 8.92%.

Source of the values: PubChem BioAssay AID1745853 (National Center for Advancing Translational Sciences (NCATS), 2022).
